From PubChem BioAssay (NCI) come the findings set out here.

Experiment [1] is described as follows: NCI Yeast Anticancer Drug Screen. Data for the rad50 strain (AID 155).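 Also: 0% = growth of vehicle-only cultures of the same strain.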 To be noted: S. cerevisiae rad50 strain growth inhibition; at 50.0 µM; stronger effect = higher value. The procedure, abridged: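 A DNA repair-deficient yeast mutant serves as the test organism; compound-induced growth inhibition is calculated against vehicle-treated cells.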
A short description of experiment [2]: NCI Yeast Anticancer Drug Screen. Data for the mec2-1 strain (AID 157). The settings on record: S. cerevisiae mec2-1 strain, at 50.0 µM, stronger effect = higher value. The procedure, abridged:
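Growth inhibition is read against vehicle-treated controls after compound exposure of the mec2-1 yeast strain, which is defective in DNA damage repair or cell cycle control.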

The nature of experiment [3]: NCI Yeast Anticancer Drug Screen. Data for the sgs1 mgt1 strain (AID 161).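 Also: 0% = growth of cultures given vehicle only.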 The settings on record: S. cerevisiae sgs1 mgt1 strain, at 50.0 µM, stronger effect = higher value. The procedure, abridged: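 Yeast cells carrying a defined DNA-repair defect were exposed to test compounds. Growth inhibition was measured relative to vehicle-treated controls.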
Experiment [4] is described as follows: NCI Yeast Anticancer Drug Screen. Data for the cln2 rad14 strain (AID 165).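 Also: 0% = growth equal to vehicle treated cultures.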 The settings on record: S. cerevisiae cln2 rad14 strain, at 50.0 µM, stronger effect = higher value. An outline of the steps:
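Growth inhibition, relative to vehicle-treated controls, is the read-out. The test organism is a yeast strain with defined genetic alterations, cln2 rad14.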

A short description of experiment [5]: NCI Yeast Anticancer Drug Screen. Data for the bub3 strain (AID 167). The settings on record: S. cerevisiae bub3 mutant strain, at 50.0 µM, stronger effect = higher value. The procedure, abridged:
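Inhibition values come from growth of compound-treated mutant yeast normalised to vehicle-treated controls.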

A short description of experiment [6]: NCI Yeast Anticancer Drug Screen. Data for the mlh1 rad18 strain (AID 175). The settings on record: S. cerevisiae mlh1 rad18 strain growth inhibition; at 50.0 µM; stronger effect = higher value. The procedure, abridged: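 Cells of a genetically altered yeast strain, deficient in DNA damage repair, were treated with compound. Their growth was then compared with that of vehicle-treated cultures to give inhibition.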

Values joined by “and” are separate entries in the source; they are usually repeats but may differ in a detail not shown here. Identical values can stand only once. The panel holds about 79,000 compounds, 15% with a hit somewhere; the sample as a whole holds those more often. Unmarked numbers belong to inactive results. Active and inactive are the calls of the source. Rule as the data show it: active = growth inhibition above about 70%; inactive = the rest.

Turning to `CN(Cc1cnc2nc(N)nc(N)c2n1)c1ccc(C(=O)NC(CCC(=O)NC(CC(P(=O)(O)O)P(=O)(O)O)C(=O)O)C(=O)O)cc1` (centres undefined), the growth inhibition was -19.6% in experiment [1]; -14.6% in experiment [2]; -8.05% in experiment [3]; 16.6% in experiment [4]; 5.75% in experiment [5]; -21.9% in experiment [6].

Regarding `COc1ccc(CC(N)C(=O)O)cc1N(CCCl)CCCl` (centres undefined), the growth inhibition in experiment [1] is -0.2% and -0.5%; in experiment [2], -0.55% and -7.45%; in experiment [3], -11.2% and -6.65%; in experiment [4] it was -6.55% and -9.85%; in experiment [5], 2.25% and 7.75%; in experiment [6], -9.25% and -7.2%.

In the case of `CCOc1ccc2c(N/N=C/c3ccc(N(CCCl)CCCl)cc3)cc(C)nc2c1`, the growth inhibition is 96.3% (active) in experiment [1]; 97.6% (active) in experiment [2]; 97.3% (active) in experiment [3]; 97.8% (active) in experiment [4]; 95.7% (active) in experiment [5]; 96.3% (active) in experiment [6].

`S=P(Nc1ccccc1Cl)(Nc1ccccc1Cl)c1ccccc1`: the growth inhibition in experiment [1] was 30.3%; in experiment [2], 25.8%; in experiment [3], 39.9%; in experiment [4], 37.9%; in experiment [5], 39.4%; in experiment [6] it was 21%.

For the molecule `CC([NH-])C[NH-].[Na+].[O]=[Co][O-]` (centres undefined), the growth inhibition in experiment [1] was 8.4%; in experiment [2], 11.9%; in experiment [3], 24.5%; in experiment [4], -21.6%; in experiment [5] it was -0.25%; in experiment [6] it was 10.3%.

On to `Oc1c(Cl)cc(Cl)cc1C1N(Cc2ccc(N(CCCl)CCCl)cc2)CCCN1Cc1ccc(N(CCCl)CCCl)cc1`, for which the growth inhibition was 8.75% in experiment [1]; 17.2% in experiment [2]; 23.4% in experiment [3]; -3.25% in experiment [4]; 3.7% in experiment [5]; 41.5% in experiment [6].

As for `[Se]=[Nb]=[Se]`, the growth inhibition in experiment [1] was -5.8%; in experiment [2] it was -6.55%; in experiment [3] it was -18.3%; in experiment [4], -5.1%; in experiment [5], -27.1%; in experiment [6] it was -28.5%.

As to `O=[N+]([O-])c1ccc(Cl)c(Cl)c1`, the growth inhibition is 20.9% in experiment [1]; -4.6% in experiment [2]; -8.5% in experiment [3]; -37.5% in experiment [4]; -5% in experiment [5]; 26.1% in experiment [6].

As for `COC(=O)N/N=C(\C)C(CN(C)C)C(c1ccccc1)c1c(O)c2ccccc2oc1=O` (centres undefined), the growth inhibition in experiment [1] was 35.4%; in experiment [2], 28.9%; in experiment [3], 47%; in experiment [4], 34.6%; in experiment [5], 49.4%; in experiment [6], 34.1%.

`[CH3][Sn]([CH3])([CH3])[O][N+](=O)[O-]`: the growth inhibition was 25.6% in experiment [1]; 2.65% in experiment [2]; 44.6% in experiment [3]; 2.55% in experiment [4]; 48.7% in experiment [5]; 18.9% in experiment [6].

With `COc1ccccc1NC1=NCC(C)S1` (centres undefined), the growth inhibition in experiment [1] was -10.2%; in experiment [2] it was -15.2%; in experiment [3], -52%; in experiment [4], 24.4%; in experiment [5], -14.4%; in experiment [6], -2.1%.

Turning to `CCN(CC)CCN1CC2CCCCC2C1` (centres undefined), the growth inhibition in experiment [1] was 4.25%; in experiment [2] it was 0.35%; in experiment [3], 1%; in experiment [4], 5.45%; in experiment [5], 11.6%; in experiment [6], 3%.

On to `O=C1C(C(Nc2ccccc2)c2ccccc2)=C([O-])c2ccccc21.O=C1C(C(Nc2ccccc2)c2ccccc2)=C([O-])c2ccccc21.[Cu+2]` (centres undefined), for which the growth inhibition in experiment [1] is -12%; in experiment [2], -1.5%; in experiment [3] it was -10.2%; in experiment [4], 10.5%; in experiment [5], 4.75%; in experiment [6], -0.65%.

Take `CCC[N+](CCC)(CCC)CCC.[Ni+2].[SH2+]C([SH2+])=Nc1ccccc1.[SH2+]C([SH2+])=Nc1ccccc1`: the growth inhibition in experiment [1] was 24.1%; in experiment [2], 18.9%; in experiment [3] it was 9.6%; in experiment [4], -20.9%; in experiment [5], 4.7%; in experiment [6] it was 30.1%.

In the case of `CC1C/C(=C\N=[N+]=[N-])C(=O)O1` (centres undefined), the growth inhibition in experiment [1] was -11.4%; in experiment [2], 14.7%; in experiment [3] it was 6%; in experiment [4], -4.9%; in experiment [5] it was 12.4%; in experiment [6], -0.05%.

`O=C(O)c1ccccc1`: the growth inhibition in experiment [1] was -11.1% and -31.2%; in experiment [2] it was -0.2% and -17.9%; in experiment [3], -14.8% and 33.1%; in experiment [4], -10.7% and -12%; in experiment [5], -20.5% and -3.8%; in experiment [6], -38.4% and 10.8%.

For `CCN(CC)C(=O)N1CN(c2ccccc2)C2(CCN(CCCSc3ccc(F)cc3)CC2)C1=O`, the growth inhibition is 13.5% in experiment [1]; 0.65% in experiment [2]; 15.8% in experiment [3]; 12.4% in experiment [4]; 48.4% in experiment [5]; 20.6% in experiment [6].

For the molecule `CCOC(OCC)C(CC)[Se]c1ccccc1` (centres undefined), the growth inhibition in experiment [1] is 4.45%; in experiment [2], -9.6%; in experiment [3], 13.4%; in experiment [4], 0.6%; in experiment [5], 2.7%; in experiment [6], -7.9%.

`O=C(CCl)Oc1ccccc1Cl`: the growth inhibition in experiment [1] is -19.5%; in experiment [2], -5.4%; in experiment [3], -31.1%; in experiment [4], -42.9%; in experiment [5], -23.9%; in experiment [6], -31.6%.
